# Source: PubChem BioAssay (Sanford-Burnham Center for Chemical Genomics)
# TROY NFkB inh: blocks TROY-dependent signaling in reporter cells. Q293 LMP1-TROYcd NF-kB luciferase reporter, 4 h. inhibition, % at 10 µM. actives 0.98% (n = 360,000);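 active means compounds whose plate-normalised and pattern-corrected inhibition of the luciferase reporter signal at the single screening dose is 50% or more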
# KKLEB tox: reduces viability of KKLEB cystic fibrosis airway cells; KKLEB CF airway cells viability, ATPlite luminescence, overnight; active compounds read low; cells stimulated with P. aeruginosa culture filtrate; activity change (cytotoxicity), % at 5 µM; actives 0.36% (n = 360,000);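 active means corrected activity change at or below -50% at 5 µM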
# CF NFkB inh: inhibitors of cystic fibrosis induced NF-kB; KKLEB NF-kB-GFP reporter, PAF-induced, GFP fluorescence overnight; inhibition, % at 5 µM; actives 0.86% (n = 360,000); AID 588850;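 active means at least 50% inhibition at 5 µM, scaled per plate between neutral and stimulator controls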;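 further: PAF is a Pseudomonas aeruginosa culture filtrate used as stimulus; plate controls were PAF-stimulated DMSO wells for no effect and unstimulated DMSO wells for full effect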
# Peg3 prom inh: inhibitors of Peg3 promoter; HeLa PEG-Prom luciferase reporter, luminescence, overnight; inhibition, % at 20 µM; actives 1.7% (n = 360,000);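 active means inhibition of at least 50% at 20 µM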
# TWEAK Fn14 block: inhibitors of TWEAK-Fn14 interaction signaling | inhibition, % at 10 µM | actives 2% (n = 360,000) | TWEAK-stimulated Fn14 reporter cells, luciferase luminescence, 8 h; in the data active means inhibition above about 50%
# HIF-2a block: inhibitors of HIF-2a. 786-0 RCC cells HIF-2a reporter, luciferase luminescence, overnight. inhibition, % at 18.8 µM. actives 0.72% (n = 360,000). AID 624352;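 active means inhibition of the luminescence signal of 40% or more relative to plate controls, in a single-dose primary screen at 18.75 µM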
# Starred values were filed as active, the others as inactive; · = no result shown. Compounds with a hit are over-represented: about 4% of the library has one in this group of screens.
SMILES,TROY NFkB inh,KKLEB tox,CF NFkB inh,Peg3 prom inh,TWEAK Fn14 block,HIF-2a block
CCCCOCCCNC(=O)C[C@@H]1C[C@@]2(C(=O)OC)CC(C)(C)CC=C2N(Cc2ccco2)C1=O,·,·,·,·,·,5
CCOC(=O)N1CCN(C2=C(NS(=O)(=O)c3ccc(Br)cc3)C(=O)c3ccccc3C2=O)CC1,-11,12,58*,17,-15,2
CC(C)(C)NC(=O)C(c1ccncc1)N(Cc1cccs1)C(=O)Cn1nnc(-c2cccs2)n1 (stereo not drawn),-11,-4,5,63*,4,20
CC(C)c1ccc(/C=N/NC(=O)c2ccc(-n3cnnn3)cc2)cc1,26,2,-8,5,65*,-6
COC(=O)[C@]12CCCCC=C1N(Cc1cccc3ccccc13)C(=O)[C@H](CC(=O)NCc1ccc(C)o1)C2,12,·,·,·,3,1
COc1ccccc1-n1c(SCC(=O)N(C)C)nnc1-c1ccco1,7,14,-6,11,0,13
CC(=O)c1cccc(NC(=O)COC(=O)Cn2cnc3ccccc32)c1,-7,-86*,19,-4,8,11
COc1cc(-c2cc(NC(C)=O)c3ncc(-c4cc(OC)c(OC)c(OC)c4)n3c2)cc(OC)c1OC,6,-5,-64,52*,50*,-84
COc1cc(C(=O)Nc2nc(-c3ccc(C)cc3)cs2)ccc1OCC(=O)N1CCOCC1,57*,11,-20,10,46,-2
Cc1ccc(Cc2c(-c3ccc(C#N)cc3)nc3c4ccccc4ccn23)cc1,-10,-14,-3,-92,2,-58
CCCCn1nnnc1C(c1cc2ccccc2o1)N(Cc1ccccc1)Cc1ccccc1 (stereo not drawn),-11,·,·,·,-3,7
CCCN(CCC)c1ncnc2c1cnn2-c1ccc(OC)cc1,62*,-4,-10,-278,53*,-182
COc1ccc(Nc2nc(-c3cccc([N+](=O)[O-])c3)nc3ccccc23)cc1,25,-16,-22,43,80*,-46
O=C(Nc1cc(Cl)ccc1-n1cncn1)c1ccc([N+](=O)[O-])o1,4,-9,-3,9,5,15
OCCN1CCN(CC(O)COc2ccc(C34CC5CC(CC(C5)C3)C4)cc2)CC1 (stereo not drawn),-50,-43,21,114*,-129,7
COc1cccc(NC(=O)CN2CCc3ccccc3C2)c1,-15,10,0,-38,-6,-66
CS(=O)(=O)c1ccc(C(=O)OCC(=O)NC(=O)C2CCCCC2)cc1[N+](=O)[O-],51*,-20,74*,98*,73*,18
Cc1csc(NC(=O)C2=NN(c3ccccc3)C(=O)CC2)n1,-2,-1,-10,7,-26,12
COc1ccc(CNC(=O)Nc2nc(C(N)Cc3ccc(Cl)cc3)cs2)cc1 (stereo not drawn),10,-12,19,96*,5,-6
COCCn1c(-c2ccc(OC)cc2)cnc1SCC(=O)Nc1ccc(OC)cc1OC,12,6,-5,64*,-17,11
COc1ccc(-c2cc(C)nc3c(-c4ccccc4)cnn23)cc1,66*,-12,-6,-219,65*,-174
Cc1ccc(NC(=O)c2cccc(Oc3ccc([N+](=O)[O-])cc3)c2)c(C(=O)O)c1,30,-4,5,20,4,14
O=C(NCc1ccc2c(c1)OCO2)c1ccccc1Cl,-2,0,2,-5,-1,-40
COC(=O)c1nn(-c2nc(-c3cccc(OC)c3)cc(C(F)(F)F)n2)cc1[N+](=O)[O-],58*,6,-44,-4,-23,7
Fc1ccc(N=C2NN=C(c3cc(F)ccc3F)CS2)cc1,-115,19,-37,-204,-26,-161
SMILES,TROY NFkB inh,KKLEB tox,CF NFkB inh,Peg3 prom inh,TWEAK Fn14 block,HIF-2a block
Clc1ccc(/C=C/c2nc3ccccc3[nH]2)cc1,16,-74*,-14,-50,81*,-46
Cc1ccc(CSC(Nc2ccc(F)cc2)=C(C#N)C#N)cc1,48,-43,41,31,53*,16
Cc1nc(-c2ccc(NC(=O)c3ccccc3)cc2)cs1,19,-35,-23,-92,68*,-78
Cc1cc(/C=C2\SC(=S)N(C)C2=O)c(C)n1-c1cccc(O)c1,10,-14,21,28,92*,-77
CCn1c(SCC(=O)Nc2cccc(NC(C)=O)c2)nc2c([nH]c3ccccc32)c1=O,-26,-52*,61*,30,17,17
Cc1cc(N2CCOCC2)n2nc(C)c(-c3ccc(Cl)cc3)c2n1,-1,-13,22,5,-2,1
N#C/C(=C/C1=C(N2CCOCC2)C(=C/c2ccc(Cl)cc2)/CC1)C(=O)Nc1ccccc1F,8,-32,28,1,-2,10
O=C(O)C(NS(=O)(=O)c1ccc(F)cc1)c1ccccc1 (stereo not drawn),14,6,-4,0,90*,8
O=C(Nc1nnc(-c2ccc(Cl)cc2)o1)C1CCCCC1,-18,-11,-14,-60,-4,-36
CCc1ccc(S(=O)(=O)Nc2ccc(O)c3ccccc23)cc1,-11,-50,94*,21,94*,12
CCc1nnc(NC(=O)c2nc(S(=O)(=O)Cc3ccccc3)ncc2Cl)s1,33,-94*,90*,104*,97*,54*
CC1CCc2c(sc(NC(=O)Cn3nc(C(=O)O)c4ccccc4c3=O)c2C#N)C1 (stereo not drawn),-28,5,6,-47,-63,-64
C/C=C/c1ccc(OCCCNCC(C)O)c(OC)c1 (stereo not drawn),·,5,-4,7,86*,13
O=C(O)CC(CCc1ccccc1)OC1OC(CO)C(O)C(O)C1O (stereo not drawn),1,9,-18,10,59*,18
O=C(COc1ccccc1[N+](=O)[O-])Nc1ccc(NC(=O)c2cc3ccccc3o2)cc1,52*,-24,25,11,1,0
N/C(=N/OC(=O)c1ccccc1Cl)c1ncc([N+](=O)[O-])s1,1,-12,-36,-109,50*,-222
COc1ccc(CCN(C)C(=O)c2ccc(C)c(S(=O)(=O)N3CCCCC3)c2)cc1OC,6,-12,34,19,-1,-5
C[N+](C)(C)CCCCCC[N+](C)(C)C,7,-14,1,-5,-15,-2
O=C(COC(=O)Cn1[nH]c(=O)c2ccccc2c1=O)NNC(=O)c1ccc(Br)cc1,-18,13,-11,-7,-1,5
COc1ccc(NC(=O)c2cccc(S(=O)(=O)Nc3ccc(Br)cc3)c2)cn1,45,0,-14,13,64*,22
COc1ccccc1N1CCN(C(=O)Cn2nc(C(F)(F)F)c3c2CCC3)CC1,·,22,-10,17,53*,18
COc1ccc2cc1Oc1ccc(cc1)C[C@H]1c3c(cc4c(c3Oc3cc5c(cc3OC)CCN(C)[C@@H]5C2)OCO4)CCN1C,-2,-22,9,87*,-41,8
COc1ccc(-c2[nH]ncc2-c2ccc(Cl)cc2)c(O)c1,14,-10,21,42,14,-9
